Reference: PubChem BioAssay AID977606 (Broad Institute, 2014)
The campaign covered roughly 1,500 compounds. About 430 (29%) were called active. No rule for the calls is given here. The list is a sample of the results. Entries with a potency or affinity are not part of this list.

assay: insulin secretion activators without glucose, dose response, counter-screen for glucose-dependent insulin secretion activators, cell-based, INS-1E, Gaussia luciferase, luminescence, cherry-pick (AID 977606); details: INS-1E Gaussia luciferase insulin secretion, no glucose, 100% = twice neutral-control luminescence; series mostly up to 35 µM

| Compound | outcome |
| --- | --- |
| CCCCNC(=O)O[C@H]1C[C@@H]2CCN3C(=O)CCC[C@H]([C@H]1CC)[C@H]23 | inactive |
| COc1ccc(CCNS(=O)(=O)c2cccc(C)c2)cc1OC | inactive |
| CCNC(=O)C1(C)CCCN1Cc1cccc(C(F)(F)F)c1 (stereo unspecified) | inactive |
| O=C(c1ccccc1F)N1CCCC(N2CCN(Cc3ccc4c(c3)OCO4)CC2)C1 (stereo unspecified) | inactive |
| CCN(CC)CCCN=C1N[C@@H](c2ccccc2)C(C(=O)OC)=C(C)N1CC | inactive |
| COc1ccc(S(=O)(=O)N(C)c2ccc(C(=O)N3CCCC3)cc2)cc1OC | inactive |
| CCN(CC)C(=O)c1ccccc1NS(=O)(=O)c1ccc(C)cc1 | inactive |
| CCN(CCC(=O)O)c1ccccc1 | inactive |
| CCCCC(=O)N(C)c1c(CC)nc2c(OCc3ccc(C(F)(F)F)cc3)cccn12 | inactive |
| C=C(C)n1c(=O)n(Cc2ccccc2C)c2ccccc21 | inactive |
| CCOC(=O)N1CCN(S(=O)(=O)N2CCCC(C(=O)NCc3cc(OC)ccc3OC)C2)CC1 (stereo unspecified) | inactive |
| COc1cc(C(F)(F)F)c(C(=O)NCc2cccc(Cl)c2)cn1 | inactive |
| CCCNC(=O)C1(C)CCN(C(=O)c2cccc(C(F)(F)F)c2)C1 (stereo unspecified) | inactive |
| CCn1cc(S(=O)(=O)NCCc2ccc(OC)c(OC)c2)cn1 | inactive |
| O=C(Nc1nnc(-c2ccc(Cl)cc2)o1)NC1CCCCC1 | inactive |
| COc1cc2cnc(-c3ccsc3)cc2cc1OC | inactive |
| CCOC(=O)C1CCCN(C(=O)c2cccnc2Oc2ccccc2)CC1 (stereo unspecified) | inactive |
| CCOC(=O)c1ccc(S(=O)(=O)N2CCC(C(=O)Nc3nnc(C)o3)CC2)cc1 | inactive |
| CCc1cccc(NC(=O)C2CCCN2S(=O)(=O)c2ccc3c(c2)n(C)c(=O)c(=O)n3C)c1 (stereo unspecified) | inactive |
| Cc1cccc(C)c1OCCCn1ccnc1 | inactive |
| CCSc1ncnc2sc3c(c12)CCC3 | inactive |
| O=C1c2cccnc2C(Nc2cccc(F)c2)N1Cc1ccco1 (stereo unspecified) | inactive |
| C[C@@H]1CN([C@H](C)CO)C(=O)CCCn2nncc2CO[C@H]1CN(C)C(=O)Nc1ccnc(N2CCOCC2)c1 | inactive |

| Compound | outcome |
| --- | --- |
| Cc1ccc(-c2nc(C#N)c(NCC3CCCO3)o2)cc1 (stereo unspecified) | inactive |
| CCOc1ccc(Nc2oc(-c3cccc(Cl)c3)nc2C#N)cc1 | inactive |
| CN1CCN(C(=O)c2cccc(-c3cnc4cnc(-c5ccccc5Oc5ccccc5)cn34)c2)CC1 | inactive |
| N#Cc1ccc(-c2ccc3c(c2)[C@@H]2[C@@H](CCN2C(=O)C2CCCC2)[C@@H](CO)N3)cc1 | inactive |
| COc1ccccc1C(=O)N/N=C(\C)CC(=O)Nc1ccc2c(c1)OCCO2 | inactive |
| COc1ccc(-n2c(=S)[nH]c3cc(C(=O)Nc4ccc(OC)c(OC)c4)ccc3c2=O)cc1 | inactive |
| C=CCc1ccccc1Oc1cc(OC)nc(N)n1 | inactive |
| COc1ccccc1CNC(=O)CCNS(=O)(=O)c1ccc2[nH]c(=O)oc2c1 | inactive |
| COc1ccc(-c2ccc(SCc3ccccn3)nn2)cc1OC | inactive |
| CC1(C(=O)NCc2ccccc2)CN(S(C)(=O)=O)CC(=O)N1C1CC1 (stereo unspecified) | inactive |
| CC(C)NC(=O)C1(C)CCN1Cc1cccc(C#N)c1 (stereo unspecified) | inactive |
| Cc1ccccc1CN(C)Cc1cc(=O)oc2c(C)c(C)ccc12 | inactive |
| C[C@H]1CN=C(N(C)C)N1CC1CCCC1 | inactive |
| Cc1nn(-c2ccccc2)c(N2CCCC2)c1/C=N/O | inactive |
| COc1ccccc1NS(=O)(=O)c1cccc(C(=O)N/N=C/c2c(C)nn(-c3ccccc3)c2N2CCCC2)c1 | inactive |
| COc1ccc(S(=O)(=O)Nc2cccc(-c3ccc4nncn4n3)c2)cc1F | inactive |
| COc1ccc2c(c1)CCc1cc(C(=O)O)sc1-2 | inactive |
| CNC(=O)c1[nH]nc2c1CCc1cc(OC)ccc1-2 | inactive |
| CCOc1ccc(C(C)=O)cc1COC(=O)CN1C(=O)NC2(CCCC2)C1=O | inactive |
| COc1ccc2c(c1)[C@@]1(OCCC=C[C@H]1C)C(=O)N2CC1CC1 | inactive |
| NC(=O)C1CCN(c2nc(-c3ccccc3)nc3ccccc23)CC1 | inactive |
| CN(Cc1ccccc1)c1ncnc2[nH]ncc12 | inactive |
| O=C(Nc1ccc(F)cc1)c1cccnc1Oc1ccccc1 | inactive |

| Compound | outcome |
| --- | --- |
| c1ccc(-c2ccccc2OCCN2CCCCC2)cc1 | inactive |
| N#Cc1sc2nc3c(c(-c4cccnc4)c2c1N)CCC3 | inactive |
| Cc1ccc(CS(=O)Cc2ccc(C(=O)NCc3ccccc3)o2)cc1 (stereo unspecified) | inactive |
| Cc1cccc(C)c1NC(=O)C1c2ccccc2OCC(=O)N1CCCN1CCOCC1 (stereo unspecified) | inactive |
| Cc1ccc(C(=O)n2nc(-c3cccnc3)nc2N)cc1 | inactive |
| COc1ccc(OCC(=O)NNC(=O)Cn2c(=O)cnc3ccccc32)cc1 | inactive |
| CC(=O)NCCc1nc2ccccc2n1CCOc1cccc(C)c1 | inactive |
| CCCCCCn1c(-c2cccs2)n[nH]c1=S | inactive |
| CCN1CCN(CC(=O)Nc2ccc(C(C)=O)cc2)CC1 | inactive |
| COc1ccc(OC)c(-c2nnc3n2N=C(c2ccc(OC)c(OC)c2)CS3)c1 | inactive |
| CC[C@@H]1CC2=C(C(=O)OC(C)(C)O2)[C@H](c2ccc(F)cc2)O1 | inactive |
| C#Cc1cccc(-n2nnc(C(=O)OC)c2-c2ccccc2)c1 | inactive |
| CCOC(=O)c1sc2nc(-c3ccccc3)ccc2c1N | inactive |
| Cc1cc(-c2ccccc2)n2nc(N)nc2n1 | inactive |
| CCCc1cc(=O)oc2cc(OCC(=O)NC3CCN(Cc4ccccc4)CC3)ccc12 | inactive |
| CNC(=O)C1CC(=O)N(c2ccc(OCC(=O)Nc3ccccc3)cc2)C1 (stereo unspecified) | inactive |
| Cc1ccc2c(c1)c(-c1ccccc1)nc1nncn12 | inactive |
| CCC(CC)NC(=O)c1ccccc1Oc1ccccc1 | inactive |
| COc1ccc(C2=Nn3c(nnc3-c3ccncc3)SC2)cc1OC | inactive |
| C/C(Cl)=C\Cn1c(N2CCCC2)nc2c1c(=O)n(C)c(=O)n2C | inactive |
| CCOc1cc(/C=C(\CC(=O)O)c2nc3ccccc3s2)ccc1OC | inactive |
| C=CCN1C(=O)CSc2ccc(C(=O)OCC)cc21 | inactive |
| CC(NC(=O)C1CCCN1S(=O)(=O)c1ccc2c(c1)n(C)c(=O)c(=O)n2C)c1ccccc1 (stereo unspecified) | inactive |

| Compound | outcome |
| --- | --- |
| N#CCCN(Cc1ccccc1)C(=O)c1cccs1 | inactive |
| CNc1nc(Cl)nc2c1ncn2-c1ccccc1 | inactive |
| COc1ccc(CCN2CC(=O)NC(=O)C2)cc1OC | inactive |
| CCOC(=O)Cn1c(=O)n(Cc2ccccc2)c(=O)c2cccnc21 | inactive |
| COc1ccc(S(=O)(=O)Nc2ccc3c(c2)OCO3)cc1OC | inactive |
| C[C@@H]1O[C@H](C2CCCC2)CC2=C1C(=O)OC(C)(C)O2 | inactive |
| COc1ccc(S(=O)(=O)N2CCOCC2)cc1NC(=O)COc1ccccc1 | inactive |
| CCOc1ccc(C(=O)OCC(=O)Nc2cc(C)on2)cc1OCC | inactive |
| COc1cc(C(C(=O)NC2CCCC2)N(Cc2ccco2)C(=O)c2snc(C(N)=O)c2N)cc(OC)c1OC (stereo unspecified) | inactive |
| N#CN=CN1CC=C(c2ccc(Cl)cc2)CC1 | inactive |
| CCOC(=O)c1cc(CC)sc1NC(=O)COC(=O)c1cnccn1 | inactive |
| CC(=O)Nc1sc(C)c(C)c1C(=O)OCC(=O)Nc1cc(S(C)(=O)=O)ccc1Cl | inactive |
| COc1ccc(CCNCc2cc3ccc(C)cc3[nH]c2=O)cc1OC | inactive |
| COc1cc(OC)c(OC)cc1CCC(C)NC(=O)Cc1ccccc1 (stereo unspecified) | inactive |
| COc1cc2c(cc1OC)-c1cc(Nc3ccc(N(C)C)cc3)nc(=O)n1CC2 | inactive |
| COc1ccc(N2CC(NS(=O)(=O)c3cccs3)CC2=O)cc1OC (stereo unspecified) | inactive |
| CCOC(=O)Cn1nc(-c2ccccc2)c(-c2ccccc2)nc1=O | inactive |
| O=C(O)c1ccc(-c2nc(-c3ccccc3)c(-c3cccs3)[nH]2)cc1 | inactive |
| O=C(Cc1c[nH]c2ccccc12)N[C@@H](Cc1c[nH]c2ccccc12)C(=O)O | inactive |
| Cc1ccc(S(=O)(=O)N(C)c2nc3ccccc3n3c(C(C)C)nnc23)cc1 | inactive |
| C=CCc1cccc(/C=N/NC(=O)CCC(=O)Nc2ccc(C)cc2)c1O | inactive |
| O=C(N/N=C/c1cc(Cl)ccc1O)c1ccc(Br)cc1 | inactive |
| COc1ccc(-c2nnc(-c3cccs3)o2)cc1OC | inactive |

| Compound | outcome |
| --- | --- |
| CCCCOc1ccc(-c2nnn(CC(=O)c3c[nH]c4ccccc34)n2)cc1 | inactive |
| CC(=O)c1cccc(N(CC(=O)NC2CCCCC2)C(=O)Cn2nnc(-c3ccccc3)n2)c1 | inactive |
| Cc1ccc2c(c1)C=CC(C#N)N2C(=O)c1ccccc1 (stereo unspecified) | inactive |
| CC(=O)N1CCN(c2nc(-c3cccs3)nc3ccccc23)CC1 | inactive |
| CN[C@H]1C[C@@H](c2ccccc2)N(C(C)=O)C[C@H]1CO | inactive |
| CCOC(=O)N1CCN(S(=O)(=O)c2ccc3c4c(cccc24)C(=O)N3)CC1 | inactive |
| CS(=O)(=O)c1nc(S(=O)(=O)c2ccc(Cl)cc2)c(N2CCCCCC2)s1 | inactive |
| C=CCn1cc(Cl)cc(C(=O)Nc2ccccc2)c1=O | inactive |
| c1ccc(-c2nnc3ccc(N4CCC5(CC4)OCCO5)nn23)cc1 | inactive |
| O=C(O)c1ccc(-n2nnnc2SCc2ccccc2Br)cc1 | inactive |
| CCC1OC(C2CC2)CC2=C1C(=O)OC(C)(C)O2 (stereo unspecified) | inactive |
| c1ccc(CCN2CCN=C2Nc2ccccc2)cc1 | inactive |
| O=C(NC1CCCCC1)C(c1ccc(F)cc1)N(Cc1ccccc1)C(=O)CN1C(=O)c2ccccc2S1(=O)=O (stereo unspecified) | inactive |
| COc1cc(C(=O)O)ccc1OCc1ccccc1 | inactive |
| COc1ccc(/C=N/NS(=O)(=O)c2ccccc2)cc1OC | inactive |
| O=C(O)c1ccc(-n2nnnc2SCc2cccc(Br)c2)cc1 | inactive |
| CCCCNc1cc(Cl)nc(N)n1 | inactive |
| O=C(N/N=C/c1ccncc1)c1cc(-c2ccc(Br)s2)[nH]n1 | inactive |
| CC1=CC(c2ccccc2)n2nc(NC(=O)CCC(=O)O)nc2N1 (stereo unspecified) | inactive |
